An excerpt weighted towards active compounds, which were near 0.9% of everything screened.
Sa ugtP lethal: growth inhibition of S. aureus ugtP deletion strain. growth inhibition, % (test concentration not listed). S. aureus RN4220 ugtP deletion, OD600 growth, 16 h. hit rate 0.54% among 330,000; in the data active = growth inhibition above about 68%
Mtb bLac sens: beta-lactam sensitization of Mtb H37Rv; M. tuberculosis H37Rv growth with meropenem, percent inhibition; inhibition, % at 25 µM; hit rate 0.27% among 330,000; call rule not given here;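 note: growth measured after seven days incubation then overnight dye step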
RN4220 kill: S. aureus RN4220 growth inhibition. OD600, 16 h. inhibition, % (test concentration not listed). hit rate 0.33% among 330,000; in the data active = inhibition above about 85%
PfHsp40 yeast: compounds rescuing yeast from Plasmodium falciparum HSP40 toxicity; S. cerevisiae expressing PfHsp40, growth rescue, ATP luminescence; growth rescue, % at 12.5 µM; hit rate 0.68% among 340,000; AID 504582; in the data active = growth rescue above about 28%, passing the limit was not always enough;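 note: yeast W303a lacking pdr1 and pdr3 grown in galactose medium; growth measured after three days at 30 °C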
Mtb BioA inh: inhibitors of Mycobacterium tuberculosis BioA enzyme | hit rate 0.096% among 360,000 | purified M. tuberculosis BioA enzyme, plate reader | inhibition, % at 9.99 µM; in the data active = inhibition above about 40%
Large screens that a line does not name were inactive.

S=C(Nc1ccc(Cl)c(Cl)c1)NC1CCCCC1	PfHsp40 yeast 190 (no result: Mtb BioA inh)
CCn1cc(C(=O)O)c(=O)c2cc(F)c(N3CCN(C)CC3)cc21	Sa ugtP lethal 100, RN4220 kill 99
O=[N+]([O-])c1ccc(O)c(C=NNC(=S)Nc2ccc(Cl)cc2Cl)c1	Sa ugtP lethal 99.8 (no result: Mtb bLac sens, PfHsp40 yeast, Mtb BioA inh)
C[C@H]1COc2c(N3CCN(C)CC3)c(F)cc3c(=O)c(C(=O)O)cn1c23	none (no result: Sa ugtP lethal, RN4220 kill)
Cc1ccc(-c2cc(-c3cccc(F)c3)n[nH]2)c(O)c1	PfHsp40 yeast 66
CCn1c(=O)c(-c2cc(=O)[nH][nH]2)c(O)c2ccccc21	PfHsp40 yeast 96.6
Cc1cc(NC(c2ccc(Cl)cc2)c2ccc3cccnc3c2O)no1 (stereo not given)	PfHsp40 yeast 44
CC(NC(=O)c1nc[nH]c1C(=O)NCc1ccc(CNC(=O)OC(C)(C)C)cc1)C(=O)OC(C)(C)C (stereo not given)	none (no result: Mtb bLac sens, PfHsp40 yeast, Mtb BioA inh)
COC(=O)[C@@H]1C(c2ccccc2)(c2ccccc2)[C@@]1(C)C(=O)OC	none (no result: Mtb BioA inh)
Nc1nc(N(Cc2ccccc2)Cc2ccccc2)nc(C(F)(F)F)n1	Sa ugtP lethal 98.3
N#C/C(=N\Nc1ccc(Cl)cc1)C(=O)c1ccccc1	none (no result: Sa ugtP lethal, RN4220 kill)
O=C(O)c1cc(-c2ccc(N3CCOCC3)cc2)nn1-c1ccc(F)cc1F	PfHsp40 yeast 40 (no result: Mtb BioA inh)
Nc1ccc(C(=O)O)cc1[N+](=O)[O-]	none
COC(=O)c1ccc(-c2ccco2)n1Cc1cccc(C)c1	Sa ugtP lethal 94.5, Mtb bLac sens inconclusive
COc1ccccc1NC(CC(=O)c1ccccc1)C(=O)OCC(=O)c1ccc(C)cc1 (stereo not given)	Sa ugtP lethal 83.6 (no result: Mtb BioA inh)
COC(=O)C1=C(c2ccc(OC(F)(F)F)cc2)CC2CCC1N2C(=O)NC(C)C (stereo not given)	none (no result: Mtb bLac sens, PfHsp40 yeast, Mtb BioA inh)
O=C(c1ccc([N+](=O)[O-])o1)N1CCc2ccccc2C1	PfHsp40 yeast 53 (no result: Mtb BioA inh)
CC(C)=C1C(=O)NN(c2ccc(F)c(Cl)c2)C1=O	none
COc1ccc(-c2nc3ccc(Cl)cn3c2Cc2ccc(C)cc2)cc1OC	none (no result: Sa ugtP lethal, Mtb bLac sens, RN4220 kill, PfHsp40 yeast)
CCOc1ccc(-c2cc(C)[n+](CCc3ccc(OC)c(OC)c3)c(-c3ccc(OCC)cc3)c2)cc1	Sa ugtP lethal 100, RN4220 kill 100
CCOC1OC(C(=O)N2CCN(Cc3ccccc3)CC2)=CC(c2csc3ccccc23)C1CCCO (stereo not given)	none (no result: Mtb bLac sens, PfHsp40 yeast, Mtb BioA inh)
Nc1nc(Cl)cc(N2CCC(c3cc(-c4ccc(Cl)cc4)n[nH]3)CC2)n1	Sa ugtP lethal 94.2
CC(=O)NC(c1ccc(Cl)cc1)c1ccc2cccnc2c1O (stereo not given)	PfHsp40 yeast inconclusive (no result: Mtb bLac sens)
S=C(Nc1ccc(Oc2ccccc2)cc1)NC1CCCCCC1	PfHsp40 yeast inconclusive
COC1C=CO[C@@]2(C)Oc3c(C)c(O)c4c(O)c(c(C=NN5CCN(C6CCCC6)CC5)c(O)c4c3C2=O)NC(=O)C(C)=CC=CC(C)C(O)C(C)C(O)C(C)C(OC(C)=O)C1C (stereo not given in full)	Sa ugtP lethal 98, RN4220 kill 99 (no result: Mtb bLac sens, PfHsp40 yeast, Mtb BioA inh)
Nc1ccc2ccccc2c1N=Nc1ccccc1	Sa ugtP lethal 94.8 (no result: Mtb bLac sens)
Cc1ccc(C(=O)ONc2ccc(N=O)cc2)cc1	Sa ugtP lethal 100
O=C(C1CC=CC2CCN(C3CCCCC3)C(=O)C21)N1CCN(c2ccccc2)CC1 (stereo not given)	none (no result: Mtb bLac sens, PfHsp40 yeast, Mtb BioA inh)
COc1cccc(C=NNc2snc(SC)c2C#N)c1O	Sa ugtP lethal 96, RN4220 kill 96 (no result: Mtb bLac sens, PfHsp40 yeast, Mtb BioA inh)
CCOC(=O)c1sc(-c2cccc(C(F)(F)F)c2)nc1O	none (no result: Mtb BioA inh)
O=C(N/N=C/c1cc2c3c(c1O)CCCN3CCC2)c1ccccc1O	PfHsp40 yeast 176 (no result: Sa ugtP lethal, Mtb bLac sens, RN4220 kill, Mtb BioA inh)
CCOC1OC(C(=O)N2CCN(C)CC2)=CC(C(C)(C)C)C1CCCO (stereo not given)	none (no result: Mtb bLac sens, PfHsp40 yeast, Mtb BioA inh)
CCC(C)Sc1cccc(-c2nc3ccccn3c2NCc2ccccc2)c1 (stereo not given)	PfHsp40 yeast 219.3
O=C(N/N=C/c1cc([N+](=O)[O-])ccc1O)c1ccncc1	none (no result: Sa ugtP lethal, RN4220 kill, Mtb BioA inh)

Screens as filed in PubChem.
